From PubChem BioAssay
The list is not random: actives were taken first. Their share in the collection is about 5.7%.
hcDAF12 agonist: activates DAF-12 receptor from parasite H. contortus. HEK293 hcDAF-12 lit1-tk-luc reporter, luminescence; 0% DMSO, 100% Δ7-dafachronic acid. actives 1.4% (n = 370,000). AID 652067. activation, % at 6.8 µM;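 active means activation above the mean of all tested compounds plus 3 SD, cut at about 5.5% in these data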
ssDAF-12 act: activators of S. stercoralis DAF-12 nuclear receptor; HEK293 ssDAF-12/GRIP1 lit1-tk-luc reporter, luminescence; % of 3 µM dafachronic acid response; activation, % at 6.8 µM; actives 1% (n = 370,000); AID 652126;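 active means activation above the mean over all tested compounds plus 3 SD, cut at about 0.9% in these data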
DAX1 inh-1: NR0B1 (DAX1) inhibition. P51843. HEK293 Gal4-DAX1 luciferase reporter, luminescence. inhibition, % at 6.75 µM. actives 0.99% (n = 340,000);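 active means inhibition above the mean over all tested compounds plus 3 SD, cut at about 4.2% in these data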;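 further: inhibition shows as a rise in luminescence from relieved DAX1 repression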
AHR act: activators of human aryl hydrocarbon receptor; P35869; AHR-responsive luciferase reporter cells, luminescence; activation, % at 5 µM; actives 2.5% (n = 320,000); in the data active means activation above about 47%
DAX1 inh-2: blocks DAX1 repression of SF-1 activated StAR promoter; inhibition, % at 6.8 µM; AID 652010; HEK293T StAR-luciferase reporter, SF-1/DAX-1 repression relief; actives 1.1% (n = 370,000);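 active means inhibition above the mean over all tested compounds plus 3 SD, cut at about 3.6% in these data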;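 further: higher inhibition means more luminescence from relief of DAX-1 repression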
hgDAF-12 ag: activates the H. glycines DAF-12 receptor ligand-binding domain; HEK293 GAL4-hgDAF12 UAS-luciferase reporter, agonist luminescence; normalized to butyrate control; actives 1.8% (n = 370,000); activation, % at 6.8 µM;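 active means activation above a cutoff set at the mean of all screened compounds plus 3 SD, cut at about 10% in these data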
hgDAF12 ag: hgDAF-12 agonism, confirmation assay; actives 80% (n = 3,300); AID 743050; shares compounds with hgDAF-12 ag; HEK293 GAL4-hgDAF12 luciferase reporter, agonist mode; percent of butyrate response; activation, % at 6.8 µM;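 active means mean activation over triplicate wells above the hit cutoff derived from the earlier primary screen, cut at about 11% in these data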
LXR ag 2: LXR-beta agonism as DAF-12 counter-screen. activation, % at 6.8 µM. HEK293 Gal4-LXR luciferase reporter, 24 h. 3,300 tested, under 10 active. shares compounds with hgDAF-12 ag;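 active means mean activation of the triplicate above a set limit carried over from the primary screen, none filed active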
Target sequence (P55055 whole entry, looked up, the tested form may be a part): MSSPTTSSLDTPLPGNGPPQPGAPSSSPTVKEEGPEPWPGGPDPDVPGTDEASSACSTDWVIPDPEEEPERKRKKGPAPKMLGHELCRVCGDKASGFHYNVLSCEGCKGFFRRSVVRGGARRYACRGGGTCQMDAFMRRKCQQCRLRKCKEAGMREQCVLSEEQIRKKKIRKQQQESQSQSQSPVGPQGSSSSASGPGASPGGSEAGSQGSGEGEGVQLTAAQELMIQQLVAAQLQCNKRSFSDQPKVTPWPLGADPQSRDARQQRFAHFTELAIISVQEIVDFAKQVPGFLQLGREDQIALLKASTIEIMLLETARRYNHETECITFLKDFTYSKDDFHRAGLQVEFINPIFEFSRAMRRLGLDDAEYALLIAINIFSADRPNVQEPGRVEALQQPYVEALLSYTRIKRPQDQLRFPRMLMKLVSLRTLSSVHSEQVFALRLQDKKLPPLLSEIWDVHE
Numbers stand for hits; n = inactive; x = no result shown.

SMILES	hcDAF12 agonist	ssDAF-12 act	DAX1 inh-1	AHR act	DAX1 inh-2	hgDAF-12 ag	hgDAF12 ag	LXR ag 2
CC(C)(C)C(=O)Nc1nc2ccc(S(C)(=O)=O)cc2s1	n	n	n	n	n	14	13	n
Clc1ccc2nc(-c3cccc(Br)c3)c(Cc3ccccc3)n2c1	n	n	x	x	n	n	x	x
COc1ccccc1/C=C/c1nc(C#N)c(N(C)C)o1	5.8	n	n	n	n	15	14	n
Cn1cccc1C(=O)N/N=C/c1c(Cl)cccc1Cl	5.9	n	n	n	n	13	12	n
Fc1ccc2cnc(-c3ccsc3)cc2c1	n	n	x	x	n	14	n	n
COc1ccc(C(=O)N(C)C2CCN(C)CC2)cc1S(=O)(=O)Nc1cc(Cl)ccc1Cl	x	x	x	n	x	x	x	x
O=C1C=C(N2CCCCCC2)C(=O)N1c1ccc(Cl)cc1	n	n	n	x	n	15	n	n
Nc1nnc(-c2ccc(F)cc2)s1	n	n	n	n	n	n	x	x
COc1cccc(/C=C/c2ccccn2)c1O	n	n	n	n	n	16	14	n
CCS(=O)(=O)c1nc(S(=O)(=O)c2ccc(Cl)cc2)c(NCCOC)s1	n	n	n	n	n	n	x	x
Cc1ccc(C)c(NC(=O)c2ccccn2)c1	n	n	n	n	n	n	x	x
COc1ccccc1C(=O)OCCc1ccccc1	6.2	0.9	n	x	n	17	11	n
c1ccc(Nc2nc(-c3ccncc3)nc3ccccc23)cc1	n	n	n	n	n	n	x	x
Cc1cc(OCc2cc(C(=O)NC(C)c3cnn(C)c3)no2)cc(C)c1Cl (stereo not drawn)	n	n	n	x	n	16	13	n
Cc1cccc(C2NC(=O)c3ccccc3N2)c1 (stereo not drawn)	n	n	n	x	n	16	14	n
CC(=O)N1CCc2cc(N=NC3=C(O)CC(C)(C)CC3=O)ccc21	n	n	n	n	3.9	15	17	n
CCC1(c2ccc(F)cc2)NC(=O)N(CC(=O)Nc2ccc(-c3nc4ccc(C)cc4s3)cc2)C1=O (stereo not drawn)	n	n	n	n	3.8	20	16	n
CN(C)c1ccc(/C=N/OC(=O)Nc2ccccc2)cc1	5.8	n	n	n	n	14	18	n
Cc1cccc(C2=NN(c3ccc(Br)cc3)[C@@H](C(=O)N3CCOC3=O)[C@@H]2C)c1	n	n	n	x	n	n	x	x
COc1ccc(C(=O)N/N=C(\C)Cn2cnc([N+](=O)[O-])n2)cc1	n	n	n	n	n	15	n	n
Cc1ccc(N2C(=O)c3ccc(N)cc3C2=O)cc1	n	n	n	51	n	16	16	n
CN(C)c1ccc(C=Cc2ccnc3ccccc23)cc1N	n	n	x	x	n	17	n	n
COc1ccc(C(=O)n2cnc3ccccc32)cc1Br	n	n	n	n	n	n	x	x
O=C1CC(/C=C/c2ccc(Cl)cc2)=Nc2ccccc2N1	n	n	n	n	n	17	n	n
Cc1ccccc1C(=O)NC1CCCCCCC1	n	1.0	n	n	n	15	12	n
SMILES	hcDAF12 agonist	ssDAF-12 act	DAX1 inh-1	AHR act	DAX1 inh-2	hgDAF-12 ag	hgDAF12 ag	LXR ag 2
Cc1sc(NC(=O)c2ccco2)c(CN2CCN(Cc3ccccc3)CC2)c1C	n	n	n	n	n	n	x	x
CCN(CC)c1ccc(C=N/C(C#N)=C(\N)C#N)cc1	n	n	n	n	n	15	n	n
c1cc(-c2cc3cc(N4CCOCC4)ccc3o2)cs1	n	n	4.8	n	n	15	14	n
COc1ccccc1NC=C1C(=O)OC(C)(C)OC1=O	n	n	n	n	n	n	x	x
O=C(OCc1nc2ccsc2c(=O)[nH]1)c1ccc(Cl)s1	n	n	n	n	n	n	x	x
O=C(c1ccccc1)c1ccccc1N1C(=O)C=CC1=O	n	n	n	n	n	n	x	x
CC1=C/C(=N\NC(=O)c2ccccc2)CC1	n	n	n	n	n	14	n	n
COc1ccc(C2CC(c3ccccc3O)=NN2c2ccccc2)cc1 (stereo not drawn)	n	n	n	n	n	n	x	x
O=C(NS(=O)(=O)c1ccccc1[N+](=O)[O-])[C@H]1O[C@@H](n2ccc(=O)[nH]c2=O)[C@H](O)[C@@H]1O	n	n	x	x	n	15	n	n
C=CCn1c(SCCN2CCCCC2)nc2c1c(=O)[nH]c(=O)n2C	n	n	n	n	n	n	x	x
O=C(Nc1cccc(O)c1)c1ccc(C(F)(F)F)cc1	n	n	n	n	n	14	13	n
COc1ccc(/C(N)=N/OC(=O)c2ccco2)cc1OC	n	n	n	n	n	18	13	n
CSc1nsc(SCC(=O)Nc2ccc(C(C)=O)cc2)n1	12	1.0	n	n	n	14	21	n
O=C(NC1CCCC1)c1cccc(S(=O)(=O)N2CCOCC2)c1	n	n	n	n	n	n	x	x
Cc1cc(/C=N/NC(=O)c2ccncc2)c(C)n1-c1cccc(C(F)(F)F)c1	n	n	n	n	n	n	x	x
CC(Oc1ccc2ccc(=O)oc2c1)C(=O)N1CCOCC1 (stereo not drawn)	n	n	n	n	n	n	x	x
O=C(NCc1ccc2c(c1)OCO2)Nc1cccc(Cl)c1	n	n	n	n	n	n	x	x
Cc1cc(C)c(-c2cc(NC(=O)COC(=O)c3ccc(NC(=O)CC#N)cc3)n(-c3ccccc3)n2)cc1C	n	n	n	n	n	n	x	x
O=C(CSC1CCc2ccccc21)NNC(=O)Nc1ccc(Cl)cc1 (stereo not drawn)	6.5	n	x	x	n	16	n	n
O=C(COc1ccccc1[N+](=O)[O-])Nc1ccc(Br)cc1	n	n	6.8	53	n	16	11	n
O=C(COC(=O)CSc1ccc([N+](=O)[O-])cc1)NCCCc1ccccc1	n	n	n	n	n	n	x	x
Cc1ccc(N=Nc2ccc(O)cc2)c(Br)c1	n	n	n	n	n	15	16	n
COc1ccccc1CCC(=O)Nc1ccc(S(=O)(=O)Nc2nccs2)cc1	n	n	n	n	n	n	x	x
COC(=O)c1ccc(COc2ccc(/C=N/Nc3cccc(C(=O)O)c3)cc2)cc1	n	1.4	n	n	n	17	13	n
CCc1ccc(-c2cc(C(=O)N/N=C/c3ccco3)[nH]n2)cc1	n	n	n	n	n	14	n	n
CS(=O)(=O)c1ccc(C(=O)CN2C(=O)NC3(CCCc4ccccc43)C2=O)cc1 (stereo not drawn)	n	n	n	n	n	n	x	x
CN(CCc1ccccc1)C(=O)c1cccc(NC(=O)Cc2cccc(NC(=O)C3CCN(C(=O)C4CCC4)CC3)c2)c1	n	n	n	x	n	n	x	x
Cc1ccc2c(c1)N(C(=O)CCC(=O)NCCCN1CC(C)CC(C)C1)CCO2 (stereo not drawn)	n	n	n	n	n	n	x	x
